# Measured values as given in article PMC10812921, “Transcriptional Coactivator BOB1 (OBF1, OCA-B) Modulates the Specificity of DNA Recognition by the POU-Domain Factors OCT1 and OCT2 in a Monomeric Configuration”.
# Target: T1, POU2 (OCT2 POU domain);BOB1 (OBF1, OCA-B) (human;human, UniProt P09086;Q16633 175-386;1-256, |)
# T1 sequence 1: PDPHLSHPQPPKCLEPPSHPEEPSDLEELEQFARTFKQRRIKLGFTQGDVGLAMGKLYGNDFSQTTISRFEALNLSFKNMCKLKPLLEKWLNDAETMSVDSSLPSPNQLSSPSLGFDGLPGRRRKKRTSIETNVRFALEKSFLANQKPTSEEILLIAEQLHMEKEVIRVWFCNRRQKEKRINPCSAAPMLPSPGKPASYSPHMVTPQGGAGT
# T1 sequence 2: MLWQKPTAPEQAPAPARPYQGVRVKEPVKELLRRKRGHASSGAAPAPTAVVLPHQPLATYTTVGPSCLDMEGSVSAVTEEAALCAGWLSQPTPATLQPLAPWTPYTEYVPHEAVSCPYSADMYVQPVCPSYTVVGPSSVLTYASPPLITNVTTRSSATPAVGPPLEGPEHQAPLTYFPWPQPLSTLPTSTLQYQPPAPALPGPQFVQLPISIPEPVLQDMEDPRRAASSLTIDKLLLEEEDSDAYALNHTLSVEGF
# Test: EMSA-SELEX-seq; with BOB1 (ternary complex band); 20 mM Tris-HCl pH 7.6, 140 mM NaCl, 10% glycerol, 0.5 mM EDTA, 0.05% Triton X-100, 0.1 mg/mL BSA, 0.1 mg/mL poly(dI-dC), 5 mM DTT, room temperature, 20 min; high values mean tight binding
# Details: protein: recombinant;recombinant; copies: 1;1; dsDNA, one strand shown
# Summary of the method: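 After expression in E. coli BL21, tagged POU-domain proteins were purified under denaturing conditions and then renatured. Each binding reaction held 30 ng protein and 300 ng of a PCR-amplified double-stranded random 35-nt library in 20 μL Tris–HCl pH 7.6 binding buffer, with or without 28 ng coactivator protein, for 20 min at RT. Bands holding complexes were cut from native 6% PAGE, eluted and PCR-amplified across four rounds, and the output was Illumina-sequenced. The value given for binding preference is the share, in percent, of sequenced 8-mers fitting a motif pattern.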
row,Sequence,binding signal
1,AAGACAAA,0.0438 % of ANNNNAAN 8-mers
2,ACACGAAT,0.0438 % of ANNNNAAN 8-mers
3,AAGTAAAG,0.0545 % of ANNNNAAN 8-mers
4,ATCTCAAC,0.0264 % of ANNNNAAN 8-mers
5,ACTTTAAA,0.0495 % of ANNNNAAN 8-mers
6,AATTAAAC,0.0966 % of ANNNNAAN 8-mers
7,ACCGGAAC,0.0124 % of ANNNNAAN 8-mers
8,ACGAAAAA,0.0355 % of ANNNNAAN 8-mers
9,ACTCAAAT,0.0768 % of ANNNNAAN 8-mers
10,AGGGGAAC,0.0487 % of ANNNNAAN 8-mers
11,AGATCAAT,0.0578 % of ANNNNAAN 8-mers
12,AGAACAAA,0.033 % of ANNNNAAN 8-mers
13,ATTCGAAG,0.0405 % of ANNNNAAN 8-mers
14,ACATAAAA,0.0925 % of ANNNNAAN 8-mers
15,AATTTAAA,0.312 % of ANNNNAAN 8-mers
16,AAGGTAAA,0.0933 % of ANNNNAAN 8-mers
17,AGCAGAAG,0.0264 % of ANNNNAAN 8-mers
18,ATTGGAAG,0.0438 % of ANNNNAAN 8-mers
19,ATTTTAAC,0.0652 % of ANNNNAAN 8-mers
20,ATGCAAAA,3.29 % of ANNNNAAN 8-mers

row,Sequence,binding signal
1,AACTCAAA,0.0231 % of ANNNNAAN 8-mers
2,ATACGAAA,0.0693 % of ANNNNAAN 8-mers
3,ATTGGAAT,0.0966 % of ANNNNAAN 8-mers
4,ATTAAAAG,0.102 % of ANNNNAAN 8-mers
5,AGGAAAAA,0.102 % of ANNNNAAN 8-mers
6,AGCGCAAG,0.0165 % of ANNNNAAN 8-mers
7,AGTAGAAC,0.0239 % of ANNNNAAN 8-mers
8,AAACCAAA,0.0446 % of ANNNNAAN 8-mers
9,ATCTTAAC,0.0512 % of ANNNNAAN 8-mers
10,AGACGAAT,0.0479 % of ANNNNAAN 8-mers
11,ACGGGAAC,0.0231 % of ANNNNAAN 8-mers
12,AGCACAAT,0.0264 % of ANNNNAAN 8-mers
13,AGCCCAAT,0.0231 % of ANNNNAAN 8-mers
14,ATTTTAAG,0.101 % of ANNNNAAN 8-mers
15,ATAGAAAA,0.0619 % of ANNNNAAN 8-mers
16,ACATAAAG,0.0759 % of ANNNNAAN 8-mers
17,AATTTAAC,0.0982 % of ANNNNAAN 8-mers
18,ACTGGAAG,0.0314 % of ANNNNAAN 8-mers
19,ACCGTAAG,0.0281 % of ANNNNAAN 8-mers
